We go through 42 molecules from PubChem BioAssay AID434970 (Sanford-Burnham Center for Chemical Genomics, 2010).

The campaign covered roughly 11,000 compounds. About 310 (2.8%) were called active. Cut-off read from the data, not from the text of the source: active = activity change below about -85%; inactive = the rest. For the sample, actives were picked, then their nearest neighbours and some compounds at random.

The test concerns intestinal alkaline phosphatase [Mus musculus]. Briefly: mouse intestinal phosphatase enzyme activation – biochemical, luminescence, single concentration, confirmation (AID 434970). Conditions: purified mouse IAP, CDP-Star luminescence, 30 min, at 10 µM; activation factor: measured here: IAP activation factor, stronger effect = higher value; activity change, negative = activation: stronger effect = lower value.
On to `O=C1c2ccccc2[C@@H]2C[C@@H](O)[C@H](Nc3cccc(Cl)n3)CCN12`, for which the activation factor is 1.01 and the activity change, negative = activation was -0.85% (inactive).
The matching figures for `O=C(O)CS(=O)(=O)c1ccc(Oc2ccc(S(=O)(=O)CC(=O)O)cc2)cc1`: 1.1 and -10.4% (inactive).
The matching figures for `Cc1ccc(S(=O)(=O)N2CCN(C(=O)CSc3nc4ccccc4c(=O)[nH]3)CC2)c(C)c1`: 1.1 and -10.3% (inactive).
The matching figures for `CCc1nc2sc3c(c2c(=O)n1N)CCC3`: 0.913 and 8.65% (inactive).
`CC[C@]12c3[nH]c4cc(CCC(=O)N(C)C)ccc4c3CCN1C(=O)[C@@H](CC(=O)NCC13CC4CC(CC(C4)C1)C3)C[C@@H]2C(=O)N1CCN(C(=O)C2CC2)CC1`: the activation factor was found to be 1.15 and the activity change, negative = activation is -14.6% (inactive).
The matching figures for `COc1ccc(NC(=O)C(=O)NCCN2CCN(C(=O)C(c3ccccc3)c3ccccc3)CC2)cc1`: 1.05 and -5.05% (inactive).
For the molecule `O=C(Nc1ccccc1-c1ccccc1)NC1CC2CCCC(C1)N2Cc1ccc(F)cc1` (centres undefined), the activation factor is 3.7 and the activity change, negative = activation is -270% (active).
The matching figures for `COc1cc2oc(=O)cc(-c3ccc(-c4ccc(F)c(Cl)c4)cc3)c2c(OC)c1OC`: 0.913 and 8.7% (inactive).
Turning to `CN(C)CCCNC(=O)C[C@H]1C[C@H](C(=O)N2CCCCC2)[C@@]2(CCc3ccccc3)c3[nH]c4cc(-c5ccco5)ccc4c3CCN2C1=O`, the activation factor is 1.28 and the activity change, negative = activation is -28.4% (inactive).
Regarding `Cc1csc(SCc2ccccc2C(=O)O)n1`, the activation factor is 0.948 and the activity change, negative = activation is 5.2% (inactive).
The matching figures for `Cc1sc2nc(CN3CCOCC3)nc(NS(=O)(=O)c3ccc4c(c3)OCCO4)c2c1C`: 0.956 and 4.4% (inactive).
Turning to `COc1ccc(NC(=O)C2CCN(c3nc(C)cc(C)n3)CC2)cc1`, the activation factor was found to be 0.96 and the activity change, negative = activation is 4.05% (inactive).
Consider `O=C(Nc1ccc(Cl)cc1)N1CCC(c2nc(-c3ccccc3Cl)no2)CC1`, for which the activation factor came out at 1.1 and the activity change, negative = activation was -9.8% (inactive).
The matching figures for `CCOc1ccc(Br)cc1S(=O)(=O)Nc1ccccc1N1CCOCC1`: 0.919 and 8.1% (inactive).
Consider `Cc1ccc(NC(=O)Nc2ccc(F)c(Cl)c2)cc1`, for which the activation factor is 1.35 and the activity change, negative = activation was -35% (inactive).
For `CC(O)c1nc2ccccc2n1Cc1nnc(-c2ccc(Cl)cc2)o1` (centres undefined), the activation factor was 0.857 and the activity change, negative = activation is 14.3% (inactive).
The matching figures for `O=C(CCS(=O)(=O)c1cccc2nonc12)Nc1cccc2c1CCCC2`: 0.972 and 2.85% (inactive).
The matching figures for `Cc1noc(C)c1S(=O)(=O)N1CCC(C(=O)NCCN2CCC(C)CC2)CC1`: 1.01 and -1.4% (inactive).
For the molecule `O=C(Cc1c[nH]c2ccccc12)Nc1nc2ccccc2[nH]1`, the activation factor amounted to 0.845 and the activity change, negative = activation is 15.5% (inactive).
`O=C(NCc1cccs1)C(NS(=O)(=O)c1cccc2nsnc12)c1ccccc1` (centres undefined): the activation factor was 0.974 and the activity change, negative = activation was 2.65% (inactive).
Take `CSc1cccc(NC(=O)Nc2ccccc2)c1`: the activation factor came to 2.1 and the activity change, negative = activation is -110% (active).
The matching figures for `O=C(Nc1scc(-c2ccccc2)c1C(=O)O)c1ccco1`: 0.964 and 3.6% (inactive).
The matching figures for `CCC1CCCCN1CCCNC(=O)c1ccc2c(=O)n(Cc3ccc(OC)cc3)c(=O)[nH]c2c1` (centres undefined): 0.925 and 7.5% (inactive).
Turning to `COc1ccc(NC(=O)Nc2ccc3c(c2)C(=O)N([C@@H](C)CO)C[C@@H](C)[C@@H](CN(C)S(=O)(=O)c2cccs2)O3)cc1`, the activation factor came to 1.76 and the activity change, negative = activation was -75.9% (inactive).
The matching figures for `Cc1cc(Br)cc2c1NC(=O)C2(c1c(C)n(C)n(-c2ccccc2)c1=O)c1c(C)n(C)n(-c2ccccc2)c1=O`: 1.02 and -2.5% (inactive).
For `COc1ccccc1-c1cc(C(F)(F)F)nc(N2CCCC2)n1`, the activation factor was found to be 0.939 and the activity change, negative = activation was 6.15% (inactive).
The matching figures for `COC(=O)c1c(N)n(CCCN2CCOCC2)c2nc3ccccc3nc12`: 0.983 and 1.65% (inactive).
The matching figures for `c1coc(C2Nc3ccccc3C3OCCC23)c1` (centres undefined): 1.1 and -10.4% (inactive).
Turning to `C#CCOCCOCCOCCNc1nc(N2CCN(C(=O)CCCCCCCCCCNC(=O)Cn3cc(CCCCCN)nn3)CC2)nc(N2CCN(C(=O)CCCCCCCCCCNC(=O)Cn3cc(C[C@@H](C)O)nn3)CC2)n1`, the activation factor was determined as 2.22 and the activity change, negative = activation was -122% (active).
The matching figures for `Cc1ccc(NC(=O)C(=O)NNC(=O)c2ccccc2C)cc1Cl`: 0.889 and 11.1% (inactive).
As to `O=C(Nc1cccc(Cl)c1)Nc1nc(-c2ccccc2)cs1`, the activation factor came to 2.16 and the activity change, negative = activation was -116% (active).
`COc1cc(/C=N/NC(N)=O)cc(Br)c1OCc1ccccc1C`: the activation factor was 0.961 and the activity change, negative = activation is 3.9% (inactive).
The matching figures for `COC(=O)[C@H](CCSC)NC(=O)Cn1cnc(C(=O)Nc2ccc(C)c(C)c2)n1`: 0.956 and 4.35% (inactive).
The matching figures for `CCN(CC)C(=O)[C@H]1C[C@H](CC(=O)NCCc2ccccn2)C(=O)N2CCc3c([nH]c4cc(-c5ccco5)ccc34)[C@]12C`: 1.27 and -27% (inactive).
The matching figures for `O=C(NCCCCc1ccccc1)Nc1cccc(F)c1`: 2.29 and -129% (active).
With `CCCCCCCCCCCC(=O)NC(C(=O)OCC)C(O)c1cccc([N+](=O)[O-])c1` (centres undefined), the activation factor is 1.03 and the activity change, negative = activation was -2.65% (inactive).
Regarding `Cc1ccc(N2C(=O)c3ccc(C(=O)Nc4cccnc4)cc3C2=O)c(C)c1`, the activation factor was found to be 0.946 and the activity change, negative = activation was 5.45% (inactive).
For `COc1ccc(CNC(=O)C[C@H]2C[C@H](C(=O)N3CCOCC3)[C@@]3(C)c4[nH]c5cc(CCC(=O)N(C)C)ccc5c4CCN3C2=O)cc1OC`, the activation factor came to 1.08 and the activity change, negative = activation was -8.2% (inactive).
With `COc1ccc(Cl)cc1NC(=S)NCCC(c1ccccc1)c1ccccc1`, the activation factor was found to be 2.07 and the activity change, negative = activation is -107% (active).
For `COc1cc(NC(=O)NCC2CCN(Cc3ccccc3Cl)CC2)cc(OC)c1OC`, the activation factor is 2.47 and the activity change, negative = activation is -148% (active).
The matching figures for `CCc1ccc(NC(=S)NC2CC3CCCC(C2)N3Cc2ccccc2)cc1` (centres undefined): 2.7 and -170% (active).
The matching figures for `O=C(Cc1ccccc1)NC(NC(=S)Nc1cc(Cl)ccc1Cl)C(Cl)(Cl)Cl` (centres undefined): 0.912 and 8.8% (inactive).
